Results with a measured potency or affinity are listed apart. Records with an inconclusive call do not appear. Active and inactive are the calls of the source.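 How the source made its calls, unless noted: active means signal drop whose fitted half-maximal concentration is at most twice the top valid dose, in every test run; inconclusive means mixed calls across runs, poor fit, or flat 30 to 70% inhibition; inactive means wrong direction, flat within 30%, or potency beyond limit.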
Legend:
[1] = cytotoxicity in PAX8-dependent RMG-1 cells, dose response, cell-based, cherry-pick (AID 687029);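 further: cells exposed to compound for 96 hours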
[2] = cytotoxicity in IOSE-T80 ovarian epithelial cells, dose response, selectivity assay for PAX8 inhibitor project, cell-based, cherry-pick (AID 687032;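 active means fitted half-maximal concentration for viability loss no higher than twice the top valid dose, in every repeat run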;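 further: cells exposed to compound for 96 h before reading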)
[3] = inhibitors of CMV-promoter luciferase reporter, dose response, counter-screen for Pax8 inhibitor project, cell-based, HEK293, luminescence, dry powder (AID 743020;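 active means signal-lowering compounds whose fitted half-maximal concentration is at or below twice the top tested dose in every run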;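 further: HEK293 cells stably expressing the CMV luciferase reporter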)
[4] = HeLa cell cytotoxicity, dose response, cytotoxicity control, ATP luminescence, cherry-pick samples (AID 687004;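 active means a fitted half-maximal concentration no higher than twice the top valid tested dose, with signal falling as cells die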)
[5] = non-specific cell cytotoxicity, dose response, cytotoxicity control for PAX8 inhibitor project, plate reader, dry powder samples (AID 743021; call rule not given here)
[6] = inhibitors of PAX8-driven TPO luciferase reporter, dose response, RMG-I cells, cherry-pick (AID 687027;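 active means every replicate test run called active, with the signal dropping as expected and potency within twice the top valid dose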)

## O=c1[nH]c2ccccc2n1C1CCN(C(CCc2ccccc2)c2nnnn2Cc2ccccc2)CC1 (stereo not drawn)
[1]
  outcome: inactive
[2]
  outcome: inactive
[3]
  outcome: inactive

## C[C@H]1CN([C@@H](C)CO)C(=O)CCCn2nncc2CO[C@H]1CN(C)C(=O)Oc1cccc2ccccc12
[4]
  outcome: inactive

## CC[C@H](C)[C@@H]1NC(=O)CNC(=O)c2csc(n2)[C@H](C(C)(C)O)OC(=O)C(C)(C)[C@H](CCCC(C)(Cl)Cl)OC(=O)c2csc1n2
[1]
  outcome: inactive
[2]
  outcome: inactive
[3]
  outcome: inactive
[5]
  outcome: inactive

## COC(=O)C1=C(c2ccc(F)cc2OCc2ccccc2)C[C@@H]2CC[C@H]1N2C(=O)NC1Cc2ccccc2C1
[1]
  outcome: inactive
[2]
  outcome: inactive
[3]
  outcome: inactive
[5]
  outcome: inactive

## CC(=O)OC(C)(C)/C=C/C(=O)C(C)(O)C1C(O)CC2(C)C3CC=C4C(CC(O)C(=O)C4(C)C)C3(C)C(=O)CC12C (stereo not drawn)
[1]
  outcome: inactive
[2]
  outcome: inactive
[3]
  outcome: inactive
[5]
  outcome: inactive

## CSCCC(c1nnnn1-c1ccc2c(c1)OCCO2)N1CCC(n2c(=O)[nH]c3ccccc32)CC1 (stereo not drawn)
[1]
  outcome: inactive
[2]
  outcome: inactive
[3]
  outcome: inactive
[5]
  outcome: inactive

## C[C@@H]1O[C@@H](O[C@@H]2C=C3CCC4C(CC[C@]5(C)[C@@H](c6ccc(=O)oc6)CC[C@]45O)[C@@]3(C)CC2)[C@H](O)[C@H](O)[C@H]1O (stereo partly drawn)
[1]
  outcome: inactive
[2]
  outcome: inactive
[3]
  outcome: inactive
[5]
  outcome: inactive

## CC12CCC3C(CCC4(O)CC(O)CCC34C=NO)C1(O)CCC2C1=COC(=O)C1 (stereo not drawn)
[1]
  outcome: inactive
[2]
  outcome: inactive
[3]
  outcome: inactive
[5]
  outcome: inactive

## O=c1[nH]c2ccccc2n1C1CCN(C(c2cc3ccccc3o2)c2nnnn2-c2ccc3c(c2)OCCO3)CC1 (stereo not drawn)
[1]
  outcome: inactive

## CC[C@@]1(O)C(=O)OCc2c1cc1n(c2=O)Cc2cc3c(NC(=O)CN)cccc3nc2-1
[1]
  outcome: inactive
[2]
  outcome: inactive
[3]
  outcome: inactive
[5]
  outcome: inactive

## O=c1[nH]c(CN2CC=C(c3ccccc3)CC2)nc2cc(C(F)(F)F)ccc12
[4]
  outcome: inactive

## CCn1nc(/C=C/c2ccccc2)nc2c(=O)n(C)c(=O)nc1-2
[1]
  outcome: inactive

## C=C1C(C)C2C(Cc3ccccc3)NC(=O)C23OC(=O)/C=C/C(O)CCCC(C)C/C=C/C3C1O (stereo not drawn)
[1]
  outcome: inactive
[2]
  outcome: inactive

## C[C@H]1CCC/C=C/[C@@H]2C[C@H](O)C[C@H]2[C@H](O)/C=C/C(=O)O1
[1]
  outcome: inactive
[2]
  outcome: inactive
[3]
  outcome: inactive
[5]
  outcome: inactive

## O=c1[nH]c2ccccc2n1C1CCN(C(c2ccccc2OC(F)(F)F)c2nnnn2-c2ccc3c(c2)OCCO3)CC1 (stereo not drawn)
[1]
  outcome: inactive

## CC1=C(O)C(=O)C=C2C1=CC=C1C2(C)CCC2(C)C3CC(C)(C(=O)O)CCC3(C)CCC12C (stereo not drawn)
[1]
  outcome: inactive
[2]
  outcome: inactive
[3]
  outcome: inactive

## COc1cc2c(c(OC)c1OC)-c1ccc(O)cc1[C@@H](NC(C)=O)CC2
[1]
  outcome: inactive
[2]
  outcome: inactive
[3]
  outcome: inactive
[5]
  outcome: inactive

## COC(=O)C1=C(C(=O)OC)C2OC1c1cc3ccccc3cc12
[1]
  outcome: inactive
[2]
  outcome: inactive

## O=c1[nH]c2ccccc2n1C1CCN(C(c2cccc3ccccc23)c2nnnn2-c2ccc3c(c2)OCCO3)CC1 (stereo not drawn)
[1]
  outcome: inactive
[2]
  outcome: inactive
[3]
  outcome: inactive
[5]
  outcome: inactive

## CCCc1nc2ccc(Br)cc2c(=O)n1-c1ccc([N+](=O)[O-])c(C(F)(F)F)c1
[6]
  outcome: inactive
[1]
  outcome: inactive
[2]
  outcome: inactive
[3]
  outcome: inactive
[5]
  outcome: inactive

## N#CC1c2ccccc2-n2nncc2CN1Cc1cc(Cl)cc(Cl)c1 (stereo not drawn)
[1]
  outcome: inactive
[2]
  outcome: inactive
[3]
  outcome: inactive
[5]
  outcome: inactive

## O=c1[nH]c2ccccc2n1C1CCN(C(CCc2ccccc2)c2nnnn2-c2ccc3c(c2)OCCO3)CC1 (stereo not drawn)
[1]
  outcome: inactive

## C[C@@H]1CN([C@@H](C)CO)C(=O)CCCn2nncc2CO[C@H]1CN(C)C(=O)Oc1cccc2ccccc12
[4]
  outcome: inactive

## COc1ccc(-n2nnnc2C(CCc2ccccc2)N2CCC(n3c(=O)[nH]c4ccccc43)CC2)cc1 (stereo not drawn)
[1]
  outcome: inactive

## NC(=O)c1cn(C2OC(CO)C(O)C2O)c2ncnc(N)c12 (stereo not drawn)
[1]
  outcome: inactive
[2]
  outcome: inactive

## CC1=C(N2CC2)C(=O)C(CO)=C(N2CC2)C1=O
[1]
  outcome: inactive
[2]
  outcome: inactive
[3]
  outcome: inactive

## COC(=O)C1=C(c2ccc(F)cc2OCc2ccccc2)C[C@@H]2CC[C@H]1N2C(=O)NCc1ccc2[nH]ccc2c1
[1]
  outcome: inactive
[2]
  outcome: inactive
[3]
  outcome: inactive
[5]
  outcome: inactive

## CC1=CC(C)CC(C)OC(=O)CC(c2ccc(O)cc2)NC(=O)C(Cc2c(Br)[nH]c3ccccc23)N(C)C(=O)C(C)NC(=O)C(C)C1 (stereo not drawn)
[1]
  outcome: inactive
[2]
  outcome: inactive
[3]
  outcome: inactive
[5]
  outcome: inactive

## O=c1[nH]c2ccccc2n1C1CCN(C(c2cc3ccccc3o2)c2nnnn2Cc2ccccc2)CC1 (stereo not drawn)
[1]
  outcome: inactive
[2]
  outcome: inactive
[3]
  outcome: inactive
